Screening results as filed in PubChem.
ABHD5 PLIN5 PPI: inhibitors of human ABHD5-perilipin-5 interaction; inhibition, % at 4 µM; 360,000 compounds, 0.78% hits; Split G. princeps luciferase complementation, luminescence, 4 h;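 active = inhibition above the mean inhibition across every tested compound plus 3 SD, cut at about 22% in these data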;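 also: 0% = DMSO only wells and the 100% control is not disclosed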
MITF TRPM1 inh: MITF TRPM1 promoter inhibition in SK-MEL-5 cells; SK-MEL-5 TRPM1 promoter luciferase, 24 h; inhibition, % at 12.5 µM; 330,000 compounds, 0.83% hits; AID 488899;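 active = mean inhibition across replicates of 60% or more, whatever share of single replicates reaches that level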
EWS-Fli block: EWS/Fli transcriptional activity inhibition | A673 NR0B1-luciferase reporter, viability-normalised | inhibition, % at 12.6 µM | 350,000 compounds, 0.67% hits;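 active = mean inhibition of at least 50% after viability correction, with every replicate also passing that limit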;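 also: firefly luciferase signal divided by Alamar Blue viability fluorescence both relative to DMSO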
Peg3 prom inh: reduces Peg3 promoter-driven luciferase expression in HeLa. HeLa PEG-Prom luciferase reporter, luminescence, overnight. inhibition, % at 20 µM. 360,000 compounds, 1.7% hits;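 active = inhibition of at least 50% at 20 µM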
Shn3 3UTR inh: reduces Shn3 3'UTR luciferase signal in osteoblasts. Clone20 osteoblast Shn3 3'UTR firefly luciferase, 24 h. inhibition, % at 12.5 µM. 360,000 compounds, 0.52% hits. AID 588674;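 active = mean inhibition of at least 75% with every replicate also reaching 75%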;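 also: 0% = median of neutral control wells and 100% = pilot-screen positive control compound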
PAX8 inh HTS: PAX8 transcriptional activity inhibition | RMG-I TPO-luciferase reporter, SteadyGlo, 24 h | inhibition, % at 12.6 µM | 360,000 compounds, 1.2% hits | AID 652154;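 active = mean replicate inhibition at least 60% with every replicate also reaching 60%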;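 also: luciferase light reporting Pax8 driven TPO promoter activity; plate controls were median of neutral control wells for no effect and mitoxantrone controls for full effect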
Active calls of the source: *. A selection: hits, their analogues and other compounds. The true share with any hit is near 3%.

For CC(C)=CCc1cc([C@@H]2COc3c(ccc4c3C=CC(C)(C)O4)C2)c(O)cc1O the results were ABHD5 PLIN5 PPI -26.2, MITF TRPM1 inh 29.6, EWS-Fli block 11.7, Peg3 prom inh 83.8* and Shn3 3UTR inh 92.0*.
`O=C(C[C@H]1C=C[C@@H](NC(=O)c2ccncc2)[C@H](CO)O1)NCCc1ccncc1` gave EWS-Fli block -0.6.
`CC(=O)Nc1ccc(NC(=O)c2cc(-c3cc(C)cc(C)c3O)n[nH]2)cc1` gave ABHD5 PLIN5 PPI -1.4, MITF TRPM1 inh -28.9, EWS-Fli block -39.0, Peg3 prom inh -86.2, Shn3 3UTR inh -5.5 and PAX8 inh HTS -15.7.
Screening O=C(O)c1ccc(C=C(c2nc3ccccc3s2)c2nc3ccccc3s2)cc1 returned ABHD5 PLIN5 PPI -8.0, MITF TRPM1 inh 12.6, EWS-Fli block 0.3, Peg3 prom inh 18.9, Shn3 3UTR inh -1.2 and PAX8 inh HTS -3.5.
`CCCOc1ccc(/C=N/NC(=O)CSCc2ccc([N+](=O)[O-])cc2)cc1OCC` gave ABHD5 PLIN5 PPI -5.1, MITF TRPM1 inh -11.1, EWS-Fli block -9.2, Peg3 prom inh 4.0, Shn3 3UTR inh 16.1 and PAX8 inh HTS 83.5*.
Screening COc1ccc(C[C@H]2CCc3cnnn3COC[C@H](c3ccccc3)NC2=O)cc1 returned EWS-Fli block -1.7 and PAX8 inh HTS -4.1.
COc1cc(C(=O)N2CCN(c3cccc(C)c3C)CC2)cc(OC)c1OC was read as ABHD5 PLIN5 PPI 8.5, MITF TRPM1 inh 21.8, EWS-Fli block 61.3*, Peg3 prom inh -6.5, Shn3 3UTR inh 28.7 and PAX8 inh HTS 52.4.
For Nc1nc(Cl)nc(N(c2ccccc2)c2ccccc2)n1 the results were ABHD5 PLIN5 PPI 7.8, MITF TRPM1 inh -0.2, EWS-Fli block 6.6, Peg3 prom inh 11.6, Shn3 3UTR inh -9.1 and PAX8 inh HTS 8.5.
`CCCN1CCc2[nH]c(=S)[nH]c(=O)c2C1` gave ABHD5 PLIN5 PPI -13.2, MITF TRPM1 inh -7.3, EWS-Fli block -10.0, Peg3 prom inh -11.3, Shn3 3UTR inh 17.7 and PAX8 inh HTS 72.3*.
COc1cccc(C(=O)/C=C/Nc2ccc(S(=O)(=O)Nc3cccc(C(C)=O)c3)cc2)c1 was read as ABHD5 PLIN5 PPI 6.8, MITF TRPM1 inh 45.0, Peg3 prom inh 19.8 and Shn3 3UTR inh 74.9.
For C[C@H](CO)N1C[C@H](C)[C@@H](CN(C)Cc2ccc(Cl)c(Cl)c2)Oc2ccc(NS(=O)(=O)c3ccc(Cl)cc3)cc2CC1=O the results were EWS-Fli block 14.6 and PAX8 inh HTS 69.6*.
For CN1CCN(C(=O)c2cc3c(c(-c4cccc(-c5ccc(C#N)cc5)c4)n2)[C@H](CCO)N([S@@](=O)C(C)(C)C)C3)CC1 the results were EWS-Fli block 5.1 and PAX8 inh HTS -11.9.
`CCN(CC)c1ccc(/C=N/NC(=O)CNC(=O)C2COc3ccccc3O2)c(O)c1` (stereo not drawn) gave ABHD5 PLIN5 PPI 2.4, MITF TRPM1 inh 54.5, Peg3 prom inh 50.5*, Shn3 3UTR inh 90.1* and PAX8 inh HTS 50.5.
Screening O=C(CN1C(=O)c2ccccc2S1(=O)=O)NC1CCCC1 returned ABHD5 PLIN5 PPI -9.5, MITF TRPM1 inh -1.1, Peg3 prom inh 1.6 and Shn3 3UTR inh -19.7.
`COc1cc(-c2noc(C)c2/C=C/c2ccc(N)cc2)cc(OC)c1OC` gave ABHD5 PLIN5 PPI -6.0, MITF TRPM1 inh 63.5*, EWS-Fli block 57.4*, Peg3 prom inh -50.5, Shn3 3UTR inh 3.0 and PAX8 inh HTS 78.6*.
For CCOC(=O)c1sc(NC(=O)c2cc3ccccc3o2)nc1C the results were ABHD5 PLIN5 PPI -0.3, MITF TRPM1 inh 41.5, EWS-Fli block 87.0*, Peg3 prom inh -152.9, Shn3 3UTR inh -99.7 and PAX8 inh HTS -1.5.
Oc1ccc(C[C@H]2CNCCN2CCC23CC4CC(CC(C4)C2)C3)cc1 was read as ABHD5 PLIN5 PPI 6.2, MITF TRPM1 inh -2.7, EWS-Fli block 7.8, Peg3 prom inh 42.2, Shn3 3UTR inh -8.5 and PAX8 inh HTS -10.8.
